{"source": "PubChem BioAssay"}
{"experiment": "binders of probe aFST on microarray, primary screen, stem cell growth factor project, biochemical, small-molecule microarray, fluorescence 635/667 (AID 1086);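 further: score merges 667 nm fluorescence with signal-to-noise of each printed compound spot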", "conditions": "higher = more signal"}
{"smiles": "COCCOC(=O)N1C(=O)[C@@]2(c3cc(C#Cc4ccc(OC)cc4)ccc31)[C@H](C(=O)N1CCN(c3ncccn3)CC1)[C@H]1C(=O)O[C@H](c3ccccc3)[C@H](c3ccccc3)N1[C@@H]2c1ccc(O)cc1", "composite z-score": 0.218}
{"smiles": "COC(=O)C(CC#Cc1ccc2c(c1)[C@]1(C(=O)N2)[C@H](C(=O)NC[C@H](O)c2ccccc2)[C@H]2C(=O)O[C@H](c3ccccc3)[C@H](c3ccccc3)N2[C@@H]1c1ccc(OCCO)cc1)C(=O)OC", "composite z-score": 2.31}
{"smiles": "O=C1C2C=CC(C(O)c3ccc(-c4ccccc4)s3)N(n3cnnc3)C2C(=O)N1Cc1ccccc1", "note": "(stereo not given)", "composite z-score": 0.415}
{"smiles": "O=c1cccc(C=Cc2ccccc2)o1", "composite z-score": -0.369}
{"smiles": "C=C(C(=O)CC[C@H](OC(C)=O)c1ccc(OCCO)cc1)C(C)C", "composite z-score": 0.0745}
{"smiles": "CCCC[C@H]1OB(O)C[C@H]2C1=C(C)C[C@H]1C(=O)N(Cc3ccccc3)C(=O)[C@H]12", "composite z-score": 0.267}
{"smiles": "CCCCC(CC)C(O)C1C=CC2C(=O)N(c3ccccc3)C(=O)C2N1Nc1ccccc1", "note": "(stereo not given)", "composite z-score": 1.1}
{"smiles": "O=C(OCCF)C1=CCC(c2cccc(Cl)c2)O1", "note": "(stereo not given)", "composite z-score": 0.5}
{"smiles": "COCC1=C2[C@@H](CCc3ccccc3)OB(O)C[C@@H]2[C@@H]2C(=O)N(Cc3ccccc3)C(=O)[C@@H]2C1", "composite z-score": -0.492}
{"smiles": "CC(C)C[C@@H]1NC(=O)[C@H]2C[C@@H](C(=O)NCCCCCNC(=O)CS)[C@@H](c3cccc(OCCO)c3)N2C1=O", "composite z-score": 0.707}
{"smiles": "COc1ccc(CCN2C(=O)[C@@]3(Cc4ccccc42)c2ccccc2C(=O)N(Cc2ccccc2Cl)[C@H]3c2ccc(CO)cc2)cc1", "composite z-score": -0.285}
{"smiles": "CCCCCN1CC=CC23O[C@@H]4C=CCOC(=O)[C@@H]4[C@H]2C(=O)N(CCCO)[C@@H]3C1=O", "note": "(stereo not given in full)", "composite z-score": -0.643}
{"smiles": "O=C1OCCC=C[C@H]2OC34C=CCN(Cc5ccccc5)C(=O)[C@H]3N(CCCCCCO)C(=O)[C@@H]4C12", "note": "(stereo not given in full)", "composite z-score": -0.26}
{"smiles": "CN(C)CCCCNC(=O)[C@H]1C[C@H]2C(=O)N[C@@H](Cc3ccccc3)C(=O)N2[C@H]1c1ccc(O)cc1", "composite z-score": 0.748}
{"smiles": "COCCOC(=O)N1C(=O)[C@@]2(c3cc(C#CCC(C(=O)OC)C(=O)OC)ccc31)[C@H](c1ccccc1OCCO)N1[C@H](c3ccccc3)[C@H](c3ccccc3)OC(=O)[C@H]1[C@@H]2C(=O)N1CCc2cc(OC)c(OC)cc2C1", "composite z-score": 0.638}
{"smiles": "COC(=O)[C@@]1(Cc2ccccc2)[C@H]2c3cc(C(=O)N(C)C)n(Cc4c(-c5ccccc5)noc4C)c3C[C@H]2CN1C(=O)c1ccccc1", "composite z-score": 1.41}
{"smiles": "O=C1C[C@@](C(=O)NC2CC2)(c2ccc([N+](=O)[O-])cc2)[C@@H](c2ccc(CO)cc2)N1CC12CC3CC(CC(C3)C1)C2", "composite z-score": 0.424}
{"smiles": "COCCOC(=O)N1C(=O)[C@@]2(c3cc(C#CC4=CCCCC4)ccc31)[C@H](C(=O)NC[C@H](O)c1ccccc1)[C@H]1C(=O)O[C@H](c3ccccc3)[C@H](c3ccccc3)N1[C@@H]2c1ccc(O)cc1", "composite z-score": 0.353}
{"smiles": "CC(C)NC(=O)[C@@]1(Cc2ccccc2I)c2ccccc2C(=O)N(Cc2ccccc2)[C@H]1c1ccc(CO)cc1", "composite z-score": 0.612}
{"smiles": "O=C1N(CCS(=O)(=O)c2ccccc2)c2ccccc2C[C@@]12COC(c1ccc(OCCCO)cc1)=N2", "composite z-score": 0.971}
{"smiles": "CC(C)(C)N1CC=CC23O[C@@H]4C=CCOC(=O)[C@@H]4[C@H]2C(=O)N(CCCCCO)[C@@H]3C1=O", "note": "(stereo not given in full)", "composite z-score": 0.411}
{"smiles": "COCCOC(=O)N1C(=O)[C@@]2(c3cc(C#CCNC(N)=O)ccc31)[C@H](C(=O)N1CCN(c3ncccn3)CC1)[C@H]1C(=O)O[C@H](c3ccccc3)[C@H](c3ccccc3)N1[C@@H]2c1ccccc1OCCO", "composite z-score": 1.28}
{"smiles": "COCCOC(=O)N1C(=O)[C@@]2(c3ccccc31)[C@H](c1ccc(O)cc1)N1[C@H](c3ccccc3)[C@H](c3ccccc3)OC(=O)[C@H]1[C@@H]2C(=O)N1CCc2cc(OC)c(OC)cc2C1", "composite z-score": 1.05}
{"smiles": "CCCN1C(=O)[C@]2(COC(c3ccc(OCCCO)cc3)=N2)Cc2ccccc21", "composite z-score": 0.486}
{"smiles": "NC(=O)NCC#Cc1ccc2c(c1)[C@]1(C(=O)N2)[C@H](C(=O)NC[C@H](O)c2ccccc2)[C@H]2C(=O)O[C@H](c3ccccc3)[C@H](c3ccccc3)N2[C@@H]1c1ccc(O)cc1", "composite z-score": 0.077}
{"smiles": "CC(C)N1C(=O)c2ccccc2[C@@H](C(=O)NCCCN(C)C)[C@@H]1c1ccc(CO)cc1", "composite z-score": 0.908}
{"smiles": "CC(C)=CCCC(C)=CC(O)C1C=CC2C(=O)N(c3ccccc3)C(=O)C2N1Nc1ccccc1", "note": "(stereo not given)", "composite z-score": 1.6}
{"smiles": "CN(C)CCCCCCNC(=O)[C@H]1C[C@H]2C(=O)N[C@@H](CCCCN)C(=O)N2[C@H]1c1ccc(O)cc1", "composite z-score": 3.49}
{"smiles": "O=C1O[C@H](c2ccccc2)[C@H](c2ccccc2)N2[C@H]1[C@@H](C(=O)N1CCN(c3ncccn3)CC1)[C@]1(C(=O)Nc3ccccc31)[C@H]2c1ccc(OCCO)cc1", "composite z-score": 0.348}
{"smiles": "COc1cc2c(cc1O)C(C)N(Cc1cccc(OC(F)(F)F)c1)CC2", "note": "(stereo not given)", "composite z-score": 0.226}
{"smiles": "[N-]=[N+]=NCc1ccccc1C[C@@]1(C(=O)N2CCOCC2)N=C(c2ccc(OCCCO)cc2)O[C@@H]1c1ccccc1CN=[N+]=[N-]", "composite z-score": 1.57}
{"smiles": "N[C@@H](Cc1ccccc1)Cn1cc(-c2ccccc2)nn1", "composite z-score": 0.746}
{"smiles": "CC(=CC1CCCCC1)[C@@H](NC(=O)c1ccc(C(F)(F)F)cc1)c1ccc(-c2ccccc2)cc1", "composite z-score": 0.112}
{"smiles": "CCOC(=O)C[C@H]1[C@H](OC(=O)c2ccccc2-c2ccccc2)[C@@H](NC(=O)c2ccc3ccccc3c2)c2cc(OCCCO)ccc2N1C(=O)c1ccc2ccccc2n1", "composite z-score": 0.484}
{"smiles": "CC(c1ccccc1)C(O)C1C=CC2C(=O)NC(=O)C2N1Nc1ccccn1", "note": "(stereo not given)", "composite z-score": 0.421}
